Cycloheximide cs: counter-screen for Shiga toxin inhibitors: cycloheximide protein synthesis inhibition; cell reporter, cycloheximide protein synthesis inhibition counterscreen; max response, %; 300,000 compounds, 12% hits; in the data active = max response mostly above about 13%, no sharp cut-off; inactive = mostly below about 14%; also: read at 38.3 µM for the half of the compounds with a filed dose
Lassa entry inh: inhibitors of Lassa virus binding or cell entry; 300,000 compounds, 1.2% hits; Potency, µM (top dose mostly 37.9 µM), usual class: inhibitors; Lassa virus pseudotype entry inhibition, cell reporter; AID 540256; calls by dose curve; tested in HEK293 cells; also: nearly all actives have a fitted effect of over 50% in size
VACV Venus inh: inhibitors of vaccinia virus (Venus reporter). 330,000 compounds, 0.46% hits. Potency, µM (highest dose often 36.5 µM), hits mostly inhibitors. Vaccinia virus Venus reporter expression, fluorescence; calls by dose curve; tested in A549 cells; also: nearly all actives have a fitted effect of over 30% in size
Shiga toxin inh: blocks Shiga toxin action in Vero cells; Vero cells, Shiga toxin protein synthesis inhibition reporter; inhibition, % at 38.7 µM; 290,000 compounds, 9.2% hits; AID 2315; in the data active = inhibition mostly above about 28%, no sharp cut-off; inactive = mostly below about 43%
MARV entry inh: Marburg virus entry inhibition. Potency, µM (highest dose often 37.8 µM), usual class: inhibitors. 300,000 compounds, 1.8% hits. Marburg virus pseudotyped entry inhibition, cell reporter; calls by dose curve; tested in HEK293 cells
Vaccinia mCherry: vaccinia inhibition (mCherry reporter). 310,000 compounds, 0.63% hits. Vaccinia virus mCherry reporter infection, fluorescence. AID 720579. Potency, µM (highest dose often 36.5 µM), actives largely listed as inhibitors; calls by dose curve; tested in A549 cells; also: nearly all actives have a fitted effect of over 35% in size
Hits are given with their value; . = inactive; ? = inconclusive; / = no result shown; ! = not confirmed by another sample. The full list was thinned out, with hits kept by preference.

SMILES | Cycloheximide cs | Lassa entry inh | VACV Venus inh | Shiga toxin inh | MARV entry inh | Vaccinia mCherry
COc1ccc2c(COC(=O)CC3Sc4ccccc4NC3=O)cc(=O)oc2c1 (stereo not given) | 20 | ? | . | . | . | .
O=C(/C=C/c1ccccc1Cl)NCCCn1ccnc1 | . | ? | . | . | . | .
CN(C)S(=O)(=O)N1CCC(Oc2ccc(C(=O)NC3CCOC(C)(C)C3)cc2)CC1 (stereo not given) | . | / | / | . | / | /
Cc1ccc(C(=O)NC=C(Cl)Cl)cc1 | 26.4 | . | . | 84.0 | ? | .
S=C1SCN(Cc2ccccn2)CN1Cc1ccco1 | . | . | . | . | 9.2µM | .
Cc1ccc(C=C2C(=O)c3ccccc3C2=O)s1 | 56 | . | . | 45 | . | .
Cc1occc1C(=O)N/N=C/C(Br)=C\c1ccccc1 | 43 | 13µM | . | 50 | ? | .
O=C(COC(=O)c1ccco1)c1ccc(F)cc1 | 54.6 | . | . | 110.3 | . | .
CCOC(=O)c1ccc(NC(=S)N2CCCC(C)C2)cc1 (stereo not given) | 13 | . | . | 62 | . | .
NC(=O)COc1ccc2oc(-c3ccccc3)cc(=O)c2c1 | 27 | . | . | 69 | . | .
COc1cc(NC(=S)Nc2ncccc2C)cc(OC)c1OC | 20 | / | / | . | / | /
C=C1C(=O)C=C[C@]2(C)C[C@@H]3OC(=O)[C@](C)(O)[C@H]3C[C@@H]12 | 35 | / | ? | 63 | / | ?
CCCNC(=O)c1ccc(COc2ccc(C)cc2)o1 | . | / | / | . | / | /
Cn1c2cc(S(C)(=O)=O)sc2c2cnn(Cc3ccccc3F)c(=O)c21 | . | / | / | . | / | /
Cc1cc(C)c(C(=O)Cn2nc(C(=O)O)c3ccccc3c2=O)cc1C | . | . | . | . | . | .
CCOc1ccc(N(Cc2cc3ccc(C)cc3[nH]c2=O)C(=O)COC)cc1 | 24 | . | . | . | . | /
CCn1c(SCC(=O)c2ccc(O)c(O)c2)nnc1-c1ccccc1 | 34 | . | . | . | . | .
COc1ccc(-c2nn(-c3ccccc3)cc2/C=N/Nc2ccc3ccccc3n2)cc1OC | 33.7 | ? | . | 79.8 | ? | ?
O=[N+]([O-])c1ccc(Oc2cnc3ccccc3n2)cc1 | . | . | . | . | . | .
CCN1CCN(C(=O)/C=C/c2ccc(OC)c(OC)c2)CC1 | . | . | . | . | . | .
COCCNC(=O)C(c1ccc(F)cc1)N(C(=O)CCC(=O)Nc1nccs1)c1cccc(C)c1 (stereo not given) | . | . | . | . | ? | .
CCOc1ccc(NC(=O)N2CCC(CN3CCCCCC3)CC2)cc1 | / | . | . | / | / | .
Cc1cc(N)c2ccccc2[n+]1CCCCCCCCCC[n+]1c(C)cc(N)c2ccccc21 | / | ? | ? | / | 10µM | .
CCCn1c(/N=C/c2ccccc2O)nc2ccccc21 | . | . | . | . | ? | .
CCC1CSC(Nc2ccc(C(=O)/C=C/c3ccc(Br)cc3)cc2)=N1 (stereo not given) | 49 | ? | . | 57 | ? | .
SMILES | Cycloheximide cs | Lassa entry inh | VACV Venus inh | Shiga toxin inh | MARV entry inh | Vaccinia mCherry
C=C(C(=O)c1ccccc1)C(C)CC(=O)c1ccccc1 (stereo not given) | . | ? | . | . | ? | ?
O=C(CCl)Nc1cc(SCC(O)CO)cc([N+](=O)[O-])c1 (stereo not given) | . | ? | 3.98µM | . | ? | 2.82µM
O=C(NCc1ccco1)C1CCN(C(=O)c2cc3sccc3n2Cc2ccc(Cl)cc2)CC1 | . | ? | ? | . | 11.6µM! | ?
CC1(C)CC(=O)c2c(noc2-c2ccccc2)C1 | 31.2 | . | / | 57.6 | . | /
C/C(CC(=O)NCc1ccco1)=N\NC(=O)COc1ccc(Cl)cc1Cl | . | . | . | . | ? | .
Cc1ccc(CSc2cn(CC(=O)N3CCCCCC3)c3ccccc23)cc1 | / | 8.9µM | . | / | / | .
O=C(O)Cc1ccc(-n2cccc2)cc1 | . | . | . | . | . | .
O=C(Nc1ccc[n+](CC(=O)c2cccc3ccccc23)c1)c1ccccc1 | . | ? | ? | . | ? | 16µM
COC(=O)C1=C(C)N(Cc2ccccc2)C(=O)NC1CCc1ccccc1 (stereo not given) | / | / | / | / | . | /
Cc1ccc(Cn2c(=S)[nH]c3ccc(N4CCOCC4)cc3c2=O)o1 | 16 | ? | / | . | . | /
Cc1cccc(NC(=O)CNC(=O)c2cc(C3CC3)nn2-c2ccccc2)c1C | / | . | . | / | . | .
CCc1ccc(CNc2nc3nc(C)c(Cc4ccccc4)c(=O)n3[nH]2)cc1 | / | . | . | / | . | .
COC(=O)CN1[C@@]2(C#N)CCCC[C@@H]2C[C@H]2CCCC[C@]21C#N | / | / | / | / | . | /
CC(C)c1c(C(=O)N/N=C/c2cccnc2)nnn1-c1nonc1N | . | . | . | . | . | .
CCCCOCCCNC(=O)/C=C/c1ccccc1Cl | / | ? | . | / | ? | .
COc1cccc(/C=C/C(=O)OCC(=O)Nc2cccc(S(=O)(=O)N3CCCCC3)c2)c1OC | . | . | . | 61.4 | . | .
CCOC(=O)Cc1csc(NC(=O)c2cc3ccccc3o2)n1 | 23 | . | . | 54 | ? | .
CC(=O)Nc1ccc(C(=O)CSc2nnc3cc(C)c4ccccc4n23)cc1 | / | . | . | / | . | .
CCCOC(=O)c1ccc(NC(=O)CCC(=O)OCC)cc1 | 29 | . | / | 79 | ? | /
CN(C)c1ccc(/C=N/NC(=O)c2ccccc2Cl)cc1 | 34.9 | ? | . | . | ? | .
COc1cc2nc(CN(CCO)C3CS(=O)(=O)CC3O)nc(N3CCCCC3)c2cc1OC (stereo not given) | / | / | . | / | / | .
COc1cc(OC)c(NC(=O)Nc2sc3nc4n(c(=O)c3c2C)CCC(C)CC4)cc1Cl (stereo not given) | / | / | . | / | . | .
COc1ccc(OC)c(CNC(=O)c2ccccc2NC(=O)c2nsc3ccccc23)c1 | / | . | . | / | / | .
CCOc1ccc(-c2cc(C(=O)NN=C3CCN(C)CC3)[nH]n2)cc1 | 24.8 | ? | . | 60.1 | ? | .
CCN1CCN(c2cc(C)c3cc(NC(=O)c4cc(OC)c(OC)c(OC)c4)ccc3n2)CC1 | / | . | . | / | / | ?
SMILES | Cycloheximide cs | Lassa entry inh | VACV Venus inh | Shiga toxin inh | MARV entry inh | Vaccinia mCherry
O=C(c1nn2c(C(F)(F)F)cc(-c3cccs3)nc2c1Br)N1CCCc2ccccc21 | 21 | . | . | . | . | .
Cc1cc(NC(=O)c2cc(-c3ccc(Br)cc3)on2)nn1Cc1ccc(Cl)cc1 | / | . | . | / | . | .
O=C(NCCNC(=O)c1ccccn1)c1ccc(Cl)cc1 | . | . | . | . | . | .
CCc1ccccc1NC(=O)Cn1c(=O)n(CCc2ccccc2)c(=O)c2sc3ccccc3c21 | / | . | . | / | . | .
Cc1cc(N2CCOCC2)ccc1/C=C1\SC(=O)N(C(C)C)C1=O | 38.9 | . | . | . | ? | .
CCCCCOc1ccc(C(=O)CCC(=O)N2CCCC2)cc1 | 22 | ? | . | 51 | . | .
Cc1ccc(/C=C/c2nc3ccccc3c(=O)[nH]2)cc1 | 54.4 | / | / | 71.1 | / | /
S=C(NCCc1c[nH]c2ccccc12)NC1CCCC1 | 23 | . | . | . | . | .

Screening data (PubChem)
